Screens: PubChem BioAssay, Center for Chemical Genomics, University of Michigan
The sample as a whole holds a higher share of hits than the screen did.
Dicer processing: human Dicer pre-microRNA cleavage inhibition; Q9UPY3; cat-ELCCA pre-miR-21 Dicer processing, chemiluminescence; stronger effect = higher value; z-score at 25 µM; 47,000 compounds, 6% hits; in the data active means z-score above about 3, passing the limit was not always enough;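 further: plate controls were vehicle for no effect and no enzyme for full effect; higher signal means more uncleaved substrate so more Dicer inhibition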
Target sequence (Q9UPY3 whole entry, looked up): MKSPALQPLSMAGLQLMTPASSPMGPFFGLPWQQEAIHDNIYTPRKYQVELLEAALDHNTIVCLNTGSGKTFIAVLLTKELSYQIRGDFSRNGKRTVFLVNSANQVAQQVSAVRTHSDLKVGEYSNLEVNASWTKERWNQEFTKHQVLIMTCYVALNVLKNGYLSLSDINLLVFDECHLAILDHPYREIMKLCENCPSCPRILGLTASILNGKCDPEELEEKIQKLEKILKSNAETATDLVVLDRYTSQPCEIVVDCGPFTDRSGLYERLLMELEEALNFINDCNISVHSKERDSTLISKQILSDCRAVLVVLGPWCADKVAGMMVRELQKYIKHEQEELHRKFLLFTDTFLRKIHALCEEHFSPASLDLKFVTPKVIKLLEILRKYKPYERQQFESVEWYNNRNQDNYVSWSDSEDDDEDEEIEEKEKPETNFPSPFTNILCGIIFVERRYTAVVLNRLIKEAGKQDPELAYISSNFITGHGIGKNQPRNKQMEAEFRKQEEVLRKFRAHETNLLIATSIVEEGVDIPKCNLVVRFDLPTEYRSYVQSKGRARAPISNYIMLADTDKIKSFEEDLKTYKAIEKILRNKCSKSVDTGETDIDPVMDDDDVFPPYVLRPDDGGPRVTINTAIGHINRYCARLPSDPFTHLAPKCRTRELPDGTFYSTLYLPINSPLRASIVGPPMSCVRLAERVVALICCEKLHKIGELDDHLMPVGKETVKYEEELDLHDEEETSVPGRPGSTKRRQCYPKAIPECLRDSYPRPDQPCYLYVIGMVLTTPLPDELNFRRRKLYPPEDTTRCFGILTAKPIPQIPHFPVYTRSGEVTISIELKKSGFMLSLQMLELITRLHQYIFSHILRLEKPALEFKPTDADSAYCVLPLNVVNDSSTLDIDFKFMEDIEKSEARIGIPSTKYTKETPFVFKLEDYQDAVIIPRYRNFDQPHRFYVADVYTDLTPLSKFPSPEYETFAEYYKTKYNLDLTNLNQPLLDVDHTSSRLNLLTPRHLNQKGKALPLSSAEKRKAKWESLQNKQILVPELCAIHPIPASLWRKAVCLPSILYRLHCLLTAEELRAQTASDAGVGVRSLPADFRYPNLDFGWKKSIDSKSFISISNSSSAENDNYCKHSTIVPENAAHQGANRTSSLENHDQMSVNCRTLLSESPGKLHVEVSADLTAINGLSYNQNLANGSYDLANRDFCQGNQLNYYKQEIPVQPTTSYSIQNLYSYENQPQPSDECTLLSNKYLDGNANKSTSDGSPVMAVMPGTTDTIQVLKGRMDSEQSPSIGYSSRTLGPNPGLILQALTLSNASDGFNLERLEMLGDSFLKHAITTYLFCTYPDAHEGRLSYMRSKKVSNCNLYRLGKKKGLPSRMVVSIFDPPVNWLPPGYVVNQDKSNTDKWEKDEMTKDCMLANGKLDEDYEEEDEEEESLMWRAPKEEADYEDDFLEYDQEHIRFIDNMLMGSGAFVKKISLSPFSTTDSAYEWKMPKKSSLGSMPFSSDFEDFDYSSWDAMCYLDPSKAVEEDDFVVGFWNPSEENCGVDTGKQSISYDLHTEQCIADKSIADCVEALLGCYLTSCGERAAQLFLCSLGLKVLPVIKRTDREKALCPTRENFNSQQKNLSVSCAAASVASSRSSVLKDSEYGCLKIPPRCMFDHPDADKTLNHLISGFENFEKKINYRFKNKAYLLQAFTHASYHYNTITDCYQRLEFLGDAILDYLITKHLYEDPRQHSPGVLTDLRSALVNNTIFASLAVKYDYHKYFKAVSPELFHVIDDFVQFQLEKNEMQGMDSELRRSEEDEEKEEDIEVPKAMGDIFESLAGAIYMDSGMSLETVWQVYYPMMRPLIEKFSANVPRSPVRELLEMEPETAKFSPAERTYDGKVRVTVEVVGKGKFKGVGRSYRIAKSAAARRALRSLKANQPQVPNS
* = called active by the depositor; ! = not confirmed by another sample.

Screening Cc1ccc(C)c(S(=O)(=O)N(C(=O)c2cccnc2)c2ccc3oc(=O)sc3c2)c1 returned Dicer processing 13.
Cc1ccc2ccc(C(Nc3ccccn3)c3cccc(Br)c3)c(O)c2n1 (centres undefined) was read as Dicer processing -0.92.
`COC(=O)c1ccccc1C(=O)c1ccc(Cl)cc1` gave Dicer processing 1.1.
Cn1cnc(S(=O)(=O)Nc2ccc(N3CCCCC3)cc2)c1 was read as Dicer processing -1.5.
`CCOC(=O)c1ccc([N+](=O)[O-])c(C)c1` gave Dicer processing -2.5.
For Cc1ccc(/C(O)=C2/C(=O)C(=O)N(c3cccnc3)C2c2cccc(O)c2)cc1 (centres undefined) the results were Dicer processing 0.33.
CSC(=S)NNC(=O)c1cc(C)on1 was read as Dicer processing 0.27.
`O=C(Nc1ccc(Cl)cc1)O/N=C1\CCSC1` gave Dicer processing 0.64.
For O=c1[nH][nH]c(=S)n1-c1ccc(Cl)c(Cl)c1 the results were Dicer processing 0.41.
`OCCN1CCN(CCCN2c3ccccc3Sc3ccc(Cl)cc32)CC1` gave Dicer processing 32.
CCCCC1(COC(=O)Nc2cccc(Cl)c2)C(=O)N(c2ccccc2)N(c2ccccc2)C1=O was read as Dicer processing 1.8.
`COC(=O)c1c(NC(=O)c2cc(OC)cc(OC)c2)sc2c1CCC2` gave Dicer processing 0.77.
For CC(CO)NC(=O)OCC1c2ccccc2-c2ccccc21 (centres undefined) the results were Dicer processing 4.9.
For Cn1c2c(c(=O)n(C)c1=O)CN(CCO)CN2 the results were Dicer processing -3.4.
For NC(=O)CN1C(C(=O)c2ccccc2)=C(N2CCOCC2)c2ccccc2S1(=O)=O the results were Dicer processing 0.95.
`CC(C)c1ccc(C2Sc3ccccc3N=C3c4ccccc4OCC32)cc1` (centres undefined) gave Dicer processing -0.67.
COc1ccc(C2Oc3ccccc3C3CC(c4ccccc4O)=NN32)cc1OC (centres undefined) was read as Dicer processing 4.8*.
`CCc1[nH]nc2c1C(c1ccccc1)C(C#N)=C(N)O2` (centres undefined) gave Dicer processing -2.8.
CCOC(=O)c1sc(-c2ccccc2)nc1OCc1ccccc1Cl was read as Dicer processing 0.3.
Cc1nc2cc(S(=O)(=O)Nc3ccccc3)ccc2n1-c1ccccc1 was read as Dicer processing 0.07.
`O=c1c2ccccc2nc(/C=C/c2ccco2)n1Cc1ccccc1` gave Dicer processing 3*.
For CC(C)c1ccc(C2C(C(=O)c3cccs3)=C(O)C(=O)N2CCN(C)C)cc1 (centres undefined) the results were Dicer processing 4.7*.
For CC(C)S(=O)(=O)c1csc(C(=O)N/N=C/c2ccccc2)c1-n1cccc1 the results were Dicer processing 1.2.
For Cc1cc2n(n1)C(c1ccccc1Cl)Nc1c(C)cccc1-2 (centres undefined) the results were Dicer processing 5.9*.
Screening CN(C)/C=C1\CCCc2ccccc2C1=O returned Dicer processing 3.4*.
For Cn1c(-c2ccc(Cl)cc2)cnc1NCc1ccc(F)cc1F the results were Dicer processing 3.3*.
For Cc1nc(-c2ccc(-c3cccs3)s2)sc1-c1ccnn1C(=O)c1cccc(C(F)(F)F)c1 the results were Dicer processing 0.8.
OCCSc1nc2ccccc2n1CCOc1ccccc1 was read as Dicer processing 3.9*.
Screening CC(NC(=O)C(C)(C)C)C1CC2CCC1C2 (centres undefined) returned Dicer processing 0.75.
Screening CN(C)/C=N/c1ncc(C(F)(F)F)cc1Cl returned Dicer processing 0.92.
`Oc1ccc2ccccc2c1C1Nc2cccc3cccc(c23)N1` gave Dicer processing -0.25.
`CCn1c(NCc2ccncc2)nc2ccccc21` gave Dicer processing 2.
Screening Cc1c(O)c(=O)n(-c2ccccc2)n1C returned Dicer processing 0.57.
`Cc1csc(C(=O)NNC(=O)C(Cl)Cl)c1` gave Dicer processing 0.01.
For C=C(C)CC1C(=O)N(S(=O)(=O)c2ccc(Cl)cc2)N=C1C (centres undefined) the results were Dicer processing -1.6.
Nc1nc(SCC(=O)NCCO)nc2sc3c(c12)CCCC3 was read as Dicer processing 1.3.
For COc1cc(NC(=S)Nc2cc(C(F)(F)F)cc(C(F)(F)F)c2)c2ncccc2c1 the results were Dicer processing -4.
For Cc1cc(C)nc(N2CCN(C(=O)CSc3nc4ccccc4nc3N3CCOCC3)CC2)n1 the results were Dicer processing 1.2.
O=C(Nc1ccccc1)Oc1cccc(N2CCOCC2)c1 was read as Dicer processing 3.3*.
Screening N#Cc1c(SCc2ccc(Cl)cc2)nsc1Nc1ccc(Cl)cc1 returned Dicer processing 3*.
For COc1ccccc1-c1n[nH]c(=S)o1 the results were Dicer processing 3.7*.
CN1c2ccccc2C(=O)/C(=C\Nc2cccnc2)S1(=O)=O was read as Dicer processing -0.27.
`O=C(c1nn2c(c1Cl)NC(c1ccc(Br)cc1)CC2C(F)(F)F)N1CCCCC1` (centres undefined) gave Dicer processing -1.3.
For CCN(CC)CCn1c(NCc2ccc(Br)cc2)nc2ccccc21 the results were Dicer processing 2.9.
`CC(C)(C)NC(=S)N/N=C/c1ccc(O)cc1O` gave Dicer processing 2.2.
`COc1ccc(S(=O)(=O)Nc2ncccc2C)c(C)c1C` gave Dicer processing 0.47.
For Cc1noc(C)c1C(=O)Oc1ccc(-c2n[nH]nc2C#N)cc1 the results were Dicer processing -0.06.
`CCOC(=O)c1cnn(-c2nc(C)nc3c2cnn3-c2ccccc2)c1N` gave Dicer processing 2.5.
COc1ccc(CNc2nc3ccccc3n2CCN2CCOCC2)c(OC)c1 was read as Dicer processing 3.5*.
For C/C(=N\NC(=O)c1ccc(C(C)(C)C)cc1)c1ccccc1O the results were Dicer processing 2.5.
Screening Cc1c2occ(-c3ccc(F)cc3)c2cc2c1oc(=O)c1ccccc12 returned Dicer processing 4.2*.
Screening OC(CN1CCN(c2nc3ccc(Cl)cc3s2)CC1)Cn1ccc2ccccc21 (centres undefined) returned Dicer processing -0.74.
Screening COc1ccc(N2C(=O)CC3(CCCCC3)CC2=O)cc1OC returned Dicer processing -1.8.
`CC1=N/C(=C\c2cc(F)cc(F)c2)C(=O)O1` gave Dicer processing -0.66.
For CCOc1cc(C2NC(C(=O)O)CS2)ccc1OCc1ccccc1F (centres undefined) the results were Dicer processing -0.39.
For CCC(=O)Oc1ccc2c(=O)c(Oc3ccccc3Br)coc2c1 the results were Dicer processing 4.3*.
Screening Cc1cccc(C)c1OCCCc1c(C)n[nH]c1C returned Dicer processing -0.53.
Screening FC(F)(F)c1cnc(NCCNc2cnc3ccccc3n2)c(Cl)c1 returned Dicer processing -1.2.
Screening Cn1c(=O)c2c(nc(N/N=C/c3ccc(O)cc3)n2Cc2c(Cl)cccc2Cl)n(C)c1=O returned Dicer processing 4.8.
Screening COc1ccc(CCN2C(=O)c3cccc4c(Sc5ccccn5)ccc(c34)C2=O)cc1OC returned Dicer processing 0.87.
For CN(C)CCCN1C(=O)C(O)=C(C(=O)c2cccs2)C1c1ccccc1F (centres undefined) the results were Dicer processing -1.8.
Screening CC1=C(C(=O)OC(C)C)C(c2cccc(OCc3ccccc3)c2)n2ncnc2N1 (centres undefined) returned Dicer processing 0.32.
For CCOC(=O)/C(=C\Nc1cc(C(F)(F)F)cc(C(F)(F)F)c1)[N+](=O)[O-] the results were Dicer processing -1.1.
For CCOC(=O)NC(=S)Nc1ccc(F)cc1F the results were Dicer processing 2.
